Assay results reported in the supplement of paper PMC10849652.
About 7,900 targets were measured; listed, in parts, are those with a hit and a random draw of the rest. About 0.6% of all pairs of compound and target were hits.

What was measured:
Test in all cases: log2 fold change, soluble protein after heating vs DMSO (PISA); higher = thermal stabilisation; K562 cells, 10 uM, 30 min; active = over 0.2 and 3.5 SD of the protein, either way, in both replicates (recomputed)
[1] = compound: COC1=CC=C(C=C1)CN2C=CC3=C2C=C(C=C3)C(=O)NO
Method in brief: (§1)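 Values are thermal stability changes relative to control samples and are taken from duplicates. They are stated as log2 fold changes. Before quantification by TMTpro 16plex LC-MS/MS with equalised channel sums, K562 cells at 2×10^6 cells/mL were treated with 10 μM compound for 30 min, heated in aliquots for 3 min across 48°C-58°C, pooled, extracted in PBS with 0.5% NP-40 at 4°C, and centrifuged at 21,000xg for 90 min to give the soluble supernatant.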

filanesib = compound: CON(C)C(=O)N1N=C(c2cc(F)ccc2F)S[C@@]1(CCCN)c1ccccc1 [filanesib]
Method in brief: as §1

zotarolimus = compound: CO[C@H]1C[C@@H]2CC[C@@H](C)[C@@](O)(O2)C(=O)C(=O)N2CCCC[C@H]2C(=O)O[C@H]([C@H](C)C[C@@H]2CC[C@H](n3cnnn3)[C@H](OC)C2)CC(=O)[C@H](C)/C=C(\C)[C@@H](O)[C@@H](OC)C(=O)[C@H](C)C[C@H](C)/C=C/C=C/C=C/1C [zotarolimus]
Method in brief: as §1

idasanutlin = compound: COc1cc(C(=O)O)ccc1NC(=O)[C@@H]1N[C@@H](CC(C)(C)C)[C@](C#N)(c2ccc(Cl)cc2F)[C@H]1c1cccc(Cl)c1F [idasanutlin]
Method in brief: as §1

alisertib = compound: COc1cc(Nc2ncc3c(n2)-c2ccc(Cl)cc2C(c2c(F)cccc2OC)=NC3)ccc1C(=O)O [alisertib]
Method in brief: as §1

[2] = compound: COc1cc2nc(-c3cc(F)ccc3O)nc(N[C@@H]3CNC[C@H]3C(C)(C)O)c2cc1OC
Method in brief: as §1

gefitinib = compound: COc1cc2ncnc(Nc3ccc(F)c(Cl)c3)c2cc1OCCCN1CCOCC1 [gefitinib]
Method in brief: as §1

[3] = compound: COc1cccc2cc(-c3nc([C@H]4CC[C@H](C(=O)O)CC4)n4ncnc(N)c34)[nH]c12
Method in brief: as §1

lapatinib = compound: CS(=O)(=O)CCNCc1ccc(-c2ccc3ncnc(Nc4ccc(OCc5cccc(F)c5)c(Cl)c4)c3c2)o1 [lapatinib]
Method in brief: as §1

pictilisib = compound: CS(=O)(=O)N1CCN(Cc2cc3nc(-c4cccc5[nH]ncc45)nc(N4CCOCC4)c3s2)CC1 [pictilisib]
Method in brief: as §1

[4] = compound: CS(=O)(=O)c1ccc(-c2cnc(N)c(C(=O)Nc3ccccc3)n2)cc1
Method in brief: as §1

crizotinib = compound: C[C@@H](Oc1cc(-c2cnn(C3CCNCC3)c2)cnc1N)c1c(Cl)ccc(F)c1Cl [crizotinib]
Method in brief: as §1

[5] = compound: C[C@@H]1COCCN1C2=NC(=NC(=C2)C3(CC3)S(=O)(=O)C)C4=C5C=CNC5=CC=C4
Method in brief: as §1

[6] = compound: C[C@H](C1=CC=C(C=C1)C(=O)NC2=C3C=CNC3=NC=C2)N
Method in brief: as §1

duvelisib = compound: C[C@H](Nc1ncnc2nc[nH]c12)c1cc2cccc(Cl)c2c(=O)n1-c1ccccc1 [duvelisib]
Method in brief: as §1

gandotinib = compound: Cc1cc(Nc2cc(CN3CCOCC3)c3nc(C)c(Cc4ccc(Cl)cc4F)n3n2)n[nH]1 [gandotinib]
Method in brief: as §1

tozasertib = compound: Cc1cc(Nc2cc(N3CCN(C)CC3)nc(Sc3ccc(NC(=O)C4CC4)cc3)n2)n[nH]1 [tozasertib]
Method in brief: as §1

[7] = compound: Cc1cc(SCc2sc(-c3ccc(C(F)(F)F)cc3)nc2C)ccc1OCC(=O)O
Method in brief: as §1

doramapimod = compound: Cc1ccc(-n2nc(C(C)(C)C)cc2NC(=O)Nc2ccc(OCCN3CCOCC3)c3ccccc23)cc1 [doramapimod]
Method in brief: as §1

ispinesib = compound: Cc1ccc(C(=O)N(CCCN)[C@@H](c2nc3cc(Cl)ccc3c(=O)n2Cc2ccccc2)C(C)C)cc1 [ispinesib]
Method in brief: as §1

Measured: log2 fold change

GAK (UniProt O14976)
UniProt O14976, sequence (O14976 whole entry, looked up): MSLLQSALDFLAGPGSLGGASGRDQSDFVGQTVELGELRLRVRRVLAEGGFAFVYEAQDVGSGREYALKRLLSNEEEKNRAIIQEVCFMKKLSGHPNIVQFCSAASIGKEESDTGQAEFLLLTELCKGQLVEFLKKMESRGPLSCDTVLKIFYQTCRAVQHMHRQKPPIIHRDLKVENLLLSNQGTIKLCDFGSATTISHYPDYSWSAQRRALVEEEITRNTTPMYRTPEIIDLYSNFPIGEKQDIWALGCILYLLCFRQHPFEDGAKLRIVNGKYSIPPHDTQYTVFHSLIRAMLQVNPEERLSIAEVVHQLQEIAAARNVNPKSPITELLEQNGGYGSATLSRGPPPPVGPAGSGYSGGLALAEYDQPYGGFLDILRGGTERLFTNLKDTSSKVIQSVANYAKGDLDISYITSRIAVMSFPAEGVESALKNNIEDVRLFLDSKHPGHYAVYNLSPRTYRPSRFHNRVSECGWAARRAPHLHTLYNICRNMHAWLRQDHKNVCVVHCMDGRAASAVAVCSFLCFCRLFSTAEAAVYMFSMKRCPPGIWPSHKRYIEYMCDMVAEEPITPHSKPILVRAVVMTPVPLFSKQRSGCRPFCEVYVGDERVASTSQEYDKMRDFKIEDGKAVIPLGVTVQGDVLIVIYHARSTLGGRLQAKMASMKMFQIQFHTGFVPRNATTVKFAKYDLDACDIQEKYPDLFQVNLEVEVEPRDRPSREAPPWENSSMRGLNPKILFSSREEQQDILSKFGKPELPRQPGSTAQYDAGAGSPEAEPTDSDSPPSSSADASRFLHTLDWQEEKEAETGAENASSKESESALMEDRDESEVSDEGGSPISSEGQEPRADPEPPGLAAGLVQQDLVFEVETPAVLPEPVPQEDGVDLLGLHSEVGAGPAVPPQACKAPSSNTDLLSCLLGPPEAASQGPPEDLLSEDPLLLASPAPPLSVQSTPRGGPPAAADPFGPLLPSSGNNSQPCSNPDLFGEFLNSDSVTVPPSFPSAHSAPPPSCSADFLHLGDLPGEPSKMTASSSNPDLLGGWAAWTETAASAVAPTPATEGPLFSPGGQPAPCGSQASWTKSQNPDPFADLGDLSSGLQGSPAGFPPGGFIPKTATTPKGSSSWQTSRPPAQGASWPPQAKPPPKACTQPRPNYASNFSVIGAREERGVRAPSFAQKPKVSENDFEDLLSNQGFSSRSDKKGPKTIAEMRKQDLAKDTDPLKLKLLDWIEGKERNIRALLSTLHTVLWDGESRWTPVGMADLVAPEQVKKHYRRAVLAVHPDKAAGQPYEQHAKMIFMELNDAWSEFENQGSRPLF
inactive: [1] -0.013 | filanesib 0.024 | zotarolimus 0.033 | idasanutlin -0.748 | alisertib -0.025 | [2] 1.44 | gefitinib 0.84 | [3] -0.107 | lapatinib 0.143 | pictilisib 0.226 | [4] 0.49 | crizotinib 0.115 | [5] -0.081 | [6] 1.26 | duvelisib -0.245 | gandotinib 0.02 | tozasertib 0.223 | [7] -0.121 | doramapimod 0.206 | ispinesib -0.157

GCDH (UniProt Q92947)
UniProt Q92947, sequence (Q92947 whole entry, looked up): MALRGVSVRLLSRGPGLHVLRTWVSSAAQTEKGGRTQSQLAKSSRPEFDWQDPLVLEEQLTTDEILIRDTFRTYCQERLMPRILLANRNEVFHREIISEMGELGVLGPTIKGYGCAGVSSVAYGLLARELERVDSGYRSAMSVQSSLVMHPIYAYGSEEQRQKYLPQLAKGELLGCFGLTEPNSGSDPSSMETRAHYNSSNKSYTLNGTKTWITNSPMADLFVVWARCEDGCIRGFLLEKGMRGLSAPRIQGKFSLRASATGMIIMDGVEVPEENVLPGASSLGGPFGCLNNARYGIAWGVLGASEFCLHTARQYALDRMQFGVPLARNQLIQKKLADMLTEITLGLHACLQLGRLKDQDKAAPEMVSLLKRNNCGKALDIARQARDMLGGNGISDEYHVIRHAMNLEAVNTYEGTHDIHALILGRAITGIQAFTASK
inactive: [1] 0.02 | filanesib -0.081 | zotarolimus 0.027 | idasanutlin -0.066 | alisertib -0.066 | [2] -0.011 | gefitinib 0.042 | [3] 0.016 | lapatinib -0.004 | pictilisib -0.02 | [4] 0.004 | crizotinib 0.058 | [5] 0.112 | [6] -0.032 | duvelisib 0.098 | gandotinib 0.076 | tozasertib -0.107 | [7] -0.021 | doramapimod -0.012 | ispinesib 0.041

FUBP3 (UniProt Q96I24)
UniProt Q96I24, sequence (Q96I24 whole entry, looked up): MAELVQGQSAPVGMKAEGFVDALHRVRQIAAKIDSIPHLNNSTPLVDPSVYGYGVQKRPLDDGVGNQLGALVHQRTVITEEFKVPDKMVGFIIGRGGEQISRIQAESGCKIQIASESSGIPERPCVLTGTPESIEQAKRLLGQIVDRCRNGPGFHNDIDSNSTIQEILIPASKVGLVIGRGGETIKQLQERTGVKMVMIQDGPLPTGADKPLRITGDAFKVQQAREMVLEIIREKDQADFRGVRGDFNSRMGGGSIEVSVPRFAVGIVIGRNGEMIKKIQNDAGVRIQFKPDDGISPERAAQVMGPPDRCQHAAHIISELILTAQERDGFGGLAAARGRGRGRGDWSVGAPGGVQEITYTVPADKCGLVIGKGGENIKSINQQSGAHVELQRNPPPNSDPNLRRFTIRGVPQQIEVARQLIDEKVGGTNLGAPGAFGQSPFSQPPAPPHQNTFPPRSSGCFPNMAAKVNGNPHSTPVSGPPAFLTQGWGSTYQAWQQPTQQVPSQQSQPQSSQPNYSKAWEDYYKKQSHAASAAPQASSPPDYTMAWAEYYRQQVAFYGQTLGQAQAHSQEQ
inactive: [1] 0.129 | filanesib 0.055 | zotarolimus -0.072 | idasanutlin 0.049 | alisertib 0.034 | [2] 0.165 | gefitinib -0.049 | [3] 0.009 | lapatinib 0.006 | pictilisib -0.062 | [4] -0.076 | crizotinib -0.046 | [5] -0.083 | [6] 0.065 | duvelisib -0.002 | gandotinib -0.106 | tozasertib -0.028 | [7] 0.013 | doramapimod -0.025 | ispinesib -0.049

HSPA8 (UniProt E9PN89)
inactive: [1] -0.312 | filanesib 0.126 | zotarolimus -0.036 | idasanutlin 0.113 | alisertib 0.042 | [2] 0.191 | gefitinib 0.035 | [3] 0.126 | lapatinib -0.426 | pictilisib 0.134 | [4] 0.12 | crizotinib 0.063 | [5] 0.024 | [6] 0.377 | gandotinib -0.068 | tozasertib -0.122 | doramapimod 0

FOXO3 (UniProt O43524)
UniProt O43524, sequence (O43524 whole entry, looked up): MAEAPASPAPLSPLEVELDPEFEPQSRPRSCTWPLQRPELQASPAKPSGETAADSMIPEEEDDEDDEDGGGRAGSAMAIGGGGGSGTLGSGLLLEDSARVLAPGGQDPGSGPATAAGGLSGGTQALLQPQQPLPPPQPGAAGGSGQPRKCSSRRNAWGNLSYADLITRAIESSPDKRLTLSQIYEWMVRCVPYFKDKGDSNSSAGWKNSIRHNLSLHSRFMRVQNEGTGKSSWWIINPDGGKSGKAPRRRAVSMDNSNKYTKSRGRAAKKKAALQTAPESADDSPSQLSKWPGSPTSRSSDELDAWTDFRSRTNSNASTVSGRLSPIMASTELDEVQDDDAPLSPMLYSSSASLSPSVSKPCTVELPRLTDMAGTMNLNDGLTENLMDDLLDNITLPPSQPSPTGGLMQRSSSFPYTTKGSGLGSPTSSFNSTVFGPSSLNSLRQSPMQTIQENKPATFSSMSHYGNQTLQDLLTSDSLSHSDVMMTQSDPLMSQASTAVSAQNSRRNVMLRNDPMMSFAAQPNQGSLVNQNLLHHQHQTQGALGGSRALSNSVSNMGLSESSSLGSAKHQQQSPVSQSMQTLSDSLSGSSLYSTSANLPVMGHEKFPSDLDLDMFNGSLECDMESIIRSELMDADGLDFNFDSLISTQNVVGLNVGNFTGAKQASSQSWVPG
active: crizotinib -0.423
inactive: [1] 0.027 | filanesib -0.069 | zotarolimus 0.083 | idasanutlin 0.154 | alisertib 0.149 | [2] -0.067 | [3] -0.068 | lapatinib -0.106 | pictilisib -0.09 | [4] -0.028 | [5] -0.444 | [6] 0.013 | duvelisib -0.354 | gandotinib -0.061 | tozasertib -0.095 | [7] 0.16 | doramapimod 0.005 | ispinesib -0.095

GEMIN2 (UniProt O14893)
inactive: [1] -0.099 | filanesib 0.132 | zotarolimus -0.093 | idasanutlin 0.034 | alisertib -0.017 | [2] -0.045 | gefitinib 0.032 | [3] -0.029 | lapatinib 0.034 | pictilisib 0.016 | [4] 0.032 | crizotinib -0.043 | [5] 0.001 | [6] 0.061 | duvelisib -0.129 | gandotinib 0.02 | [7] -0.013 | doramapimod 0.029 | ispinesib -0.149

GBA2 (UniProt Q9HCG7)
inactive: [1] -0.064 | filanesib 0.117 | zotarolimus 0.087 | idasanutlin -0.042 | alisertib 0.067 | [2] 0.049 | gefitinib 0.084 | [3] -0.062 | lapatinib 0.011 | [4] 0.091 | crizotinib 0.094 | [5] 0.051 | [6] 0.004 | duvelisib 0.041 | tozasertib -0.053 | [7] 0.067 | doramapimod 0.056

FCHO1 (UniProt O14526)
inactive: [1] 0.061 | filanesib 0.055 | zotarolimus 0.068 | idasanutlin 0.072 | alisertib -0.055 | [2] 0.256 | gefitinib 0.046 | [3] 0.022 | lapatinib -0.105 | [4] 0.033 | crizotinib -0.118 | [5] 0.158 | [6] 0.161 | duvelisib -0.039 | tozasertib 0.043 | [7] 0.109 | doramapimod -0.009 | ispinesib -0.264

GNS (UniProt P15586)
UniProt P15586, sequence (P15586 whole entry, looked up): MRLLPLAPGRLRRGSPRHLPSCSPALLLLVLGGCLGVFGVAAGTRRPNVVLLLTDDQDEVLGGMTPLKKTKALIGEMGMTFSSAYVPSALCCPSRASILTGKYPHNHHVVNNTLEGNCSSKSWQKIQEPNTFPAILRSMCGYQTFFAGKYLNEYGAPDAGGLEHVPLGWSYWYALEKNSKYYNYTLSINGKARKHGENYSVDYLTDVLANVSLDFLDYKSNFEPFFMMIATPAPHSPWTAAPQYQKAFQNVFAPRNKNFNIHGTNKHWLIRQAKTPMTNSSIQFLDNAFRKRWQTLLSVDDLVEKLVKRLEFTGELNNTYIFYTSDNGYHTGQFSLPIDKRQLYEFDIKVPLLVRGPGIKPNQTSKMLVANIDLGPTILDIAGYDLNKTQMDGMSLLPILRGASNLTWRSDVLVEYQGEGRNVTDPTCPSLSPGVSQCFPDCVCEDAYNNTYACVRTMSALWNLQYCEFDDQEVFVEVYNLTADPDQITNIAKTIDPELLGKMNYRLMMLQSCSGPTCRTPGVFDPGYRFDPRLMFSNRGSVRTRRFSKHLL
inactive: [1] -0.014 | filanesib -0.041 | zotarolimus -0.05 | idasanutlin -0.002 | alisertib -0.034 | [2] -0.011 | gefitinib 0.017 | [3] 0.039 | lapatinib -0.024 | pictilisib 0.014 | [4] 0.001 | crizotinib -0.115 | [5] 0.046 | [6] -0.032 | duvelisib 0.016 | gandotinib 0.061 | tozasertib 0.014 | [7] -0.028 | doramapimod 0.016 | ispinesib -0.021

FBXO6 (UniProt Q9NRD1)
active: crizotinib 0.475 | ispinesib 0.39
inactive: [1] -0.016 | filanesib 0.008 | zotarolimus 0.044 | idasanutlin -0.17 | alisertib -0.043 | [2] 0.022 | gefitinib 0.059 | [3] 0.038 | lapatinib 0.026 | pictilisib -0.091 | [4] 0.035 | [5] 0.052 | [6] -0.082 | duvelisib 0.04 | gandotinib 0.088 | tozasertib 0.036 | [7] 0.036 | doramapimod -0.049

GSK3A (UniProt P49840)
active: [4] 0.322
inactive: [1] -0.028 | filanesib -0.087 | zotarolimus -0.029 | idasanutlin -0.107 | alisertib 0.051 | [2] 0.088 | gefitinib -0.008 | [3] 0.045 | lapatinib -0.016 | pictilisib 0.188 | crizotinib 0.129 | [5] 0.053 | [6] 0.015 | duvelisib 0.044 | gandotinib 0.201 | tozasertib -0.006 | [7] 0.015 | doramapimod -0.039 | ispinesib 0.072

GAB2 (UniProt Q9UQC2)
UniProt Q9UQC2, sequence (Q9UQC2 whole entry, looked up): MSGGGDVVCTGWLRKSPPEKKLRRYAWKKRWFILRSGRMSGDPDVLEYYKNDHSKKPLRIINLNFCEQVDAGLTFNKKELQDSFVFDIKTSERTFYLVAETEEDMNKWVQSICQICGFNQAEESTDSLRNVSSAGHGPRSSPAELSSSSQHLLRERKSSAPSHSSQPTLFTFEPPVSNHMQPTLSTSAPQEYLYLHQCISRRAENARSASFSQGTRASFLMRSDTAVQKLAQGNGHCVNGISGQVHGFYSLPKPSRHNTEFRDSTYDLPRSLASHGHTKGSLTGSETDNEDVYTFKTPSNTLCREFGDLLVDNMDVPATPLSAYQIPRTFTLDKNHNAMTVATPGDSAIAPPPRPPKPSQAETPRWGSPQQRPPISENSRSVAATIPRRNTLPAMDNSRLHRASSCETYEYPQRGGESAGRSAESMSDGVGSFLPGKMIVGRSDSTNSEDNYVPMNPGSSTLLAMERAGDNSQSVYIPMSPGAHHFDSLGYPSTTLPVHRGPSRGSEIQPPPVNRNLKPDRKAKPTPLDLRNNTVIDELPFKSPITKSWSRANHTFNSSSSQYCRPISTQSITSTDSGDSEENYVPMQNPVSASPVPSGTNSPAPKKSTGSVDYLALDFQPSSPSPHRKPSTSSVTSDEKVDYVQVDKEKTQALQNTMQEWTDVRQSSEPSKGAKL
active: crizotinib -0.899 | duvelisib -0.836
inactive: [1] 0.044 | filanesib -0.053 | zotarolimus -0.145 | idasanutlin 0.084 | alisertib 0.007 | [2] -0.526 | [3] -0.236 | lapatinib 0.033 | pictilisib -0.348 | [4] -0.084 | [5] -0.361 | [6] 0.033 | gandotinib -0.071 | tozasertib -0.34 | [7] 0.181 | doramapimod 0.118 | ispinesib -0.511

HIKESHI (UniProt Q53FT3)
UniProt Q53FT3, sequence (Q53FT3 whole entry, looked up): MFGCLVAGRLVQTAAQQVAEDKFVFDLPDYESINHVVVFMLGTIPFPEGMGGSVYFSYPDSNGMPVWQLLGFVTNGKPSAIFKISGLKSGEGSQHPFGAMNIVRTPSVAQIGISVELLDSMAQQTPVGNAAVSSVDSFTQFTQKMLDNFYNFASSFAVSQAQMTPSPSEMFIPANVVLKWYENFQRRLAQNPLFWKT
inactive: [1] -0.051 | filanesib -0.063 | zotarolimus 0.026 | idasanutlin -0.05 | alisertib -0.076 | [2] 0.067 | gefitinib 0.011 | [3] 0.009 | lapatinib -0.021 | pictilisib -0.004 | [4] -0.007 | crizotinib 0.067 | [5] 0.182 | [6] -0.023 | duvelisib 0.101 | gandotinib -0.033 | tozasertib 0.023 | [7] -0.021 | doramapimod -0.013 | ispinesib 0.192

HS1BP3 (UniProt Q53T59)
inactive: [1] 0.032 | filanesib -0.085 | zotarolimus 0.02 | idasanutlin 0.039 | [2] 0.087 | gefitinib -0.196 | lapatinib 0.118 | [4] 0.06 | crizotinib -0.044 | [5] 0.028 | [6] 0.143 | duvelisib 0.096 | [7] -0.012 | doramapimod 0.089 | ispinesib -0.165

IFRD2 isoform 2 (UniProt Q12894)
active: [3] 0.508
inactive: [1] -0.073 | filanesib 0.008 | zotarolimus 0.24 | idasanutlin 0 | alisertib -0.278 | [2] -0.219 | gefitinib 0.128 | lapatinib 0.037 | pictilisib 0.336 | [4] 0.352 | crizotinib -0.047 | [5] 0.396 | [6] -0.035 | duvelisib 0.024 | gandotinib 0.155 | tozasertib -0.123 | [7] -0.059 | doramapimod 0.052 | ispinesib 0.089

FBL (UniProt P22087)
UniProt P22087, sequence (P22087 whole entry, looked up): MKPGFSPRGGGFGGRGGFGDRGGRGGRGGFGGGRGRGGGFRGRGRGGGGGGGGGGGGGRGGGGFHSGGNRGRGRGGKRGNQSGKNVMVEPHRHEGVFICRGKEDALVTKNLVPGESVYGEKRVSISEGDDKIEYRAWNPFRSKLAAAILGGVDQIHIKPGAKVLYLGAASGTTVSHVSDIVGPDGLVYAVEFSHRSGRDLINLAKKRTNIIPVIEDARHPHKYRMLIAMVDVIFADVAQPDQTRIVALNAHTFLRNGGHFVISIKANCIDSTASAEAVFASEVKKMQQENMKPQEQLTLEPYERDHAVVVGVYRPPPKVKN
inactive: [1] -0.154 | filanesib 0.664 | zotarolimus 0.034 | idasanutlin 0.441 | alisertib 0.006 | [2] 0.077 | gefitinib 0.059 | [3] -0.069 | lapatinib 0.11 | pictilisib -0.093 | [4] -0.054 | crizotinib 0.075 | [5] -0.266 | [6] 0.379 | duvelisib -0.084 | gandotinib 0.124 | tozasertib -0.043 | [7] -0.01 | doramapimod 0.279 | ispinesib 0.097

GNG5 (UniProt P63218)
UniProt P63218, sequence (P63218 whole entry, looked up): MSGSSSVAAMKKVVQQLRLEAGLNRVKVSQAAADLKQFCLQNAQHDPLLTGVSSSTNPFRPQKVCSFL
inactive: [1] 0.082 | filanesib 0.086 | zotarolimus -0.016 | idasanutlin 0.065 | alisertib -0.146 | [2] -0.022 | gefitinib 0.224 | [3] 0.079 | lapatinib -0.006 | pictilisib -0.087 | [4] 0.014 | crizotinib 0.094 | [5] 0.207 | [6] -0.13 | duvelisib 0.134 | gandotinib 0.055 | tozasertib 0.063 | [7] -0.071 | doramapimod 0.008 | ispinesib 0.216
